Laboratory results reported in PubChem BioAssay AID686978 (National Center for Advancing Translational Sciences (NCATS), 2013).
The campaign covered roughly 420,000 compounds. About 64,000 (15%) were called active. About 27% were inconclusive and are not listed. The call rests on the fitted dose curve; in most records, active means well fitted inhibition curve with a large enough effect; inconclusive means small, poorly fitted or top-dose-only effect; inactive means flat fitted curve, though single readings scatter. Not all results are given here. Where a call stands in place of a potency, no number is given.

Assay: qHTS for Inhibitors of human tyrosyl-DNA phosphodiesterase 1 (TDP1): qHTS in cells in absence of CPT; further: nearly all actives have a fitted effect of over 55% in size
Settings: DT40 Tdp1-/- hTDP1 cells, no CPT, ATP luminescence, 48 h; activity change, negative = growth inhibition: at 46.2 µM (top of the series)
Outline: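 Seeded 400 DT40-hTDP1 cells/well (vehicle DMSO, no 20 nM CPT); pinned compounds; ≥48 hr at 37 °C; CellTiter-Glo luminescence as viability measure.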
Potency means the concentration at half of the fitted maximal effect.

| SMILES | Potency |
| --- | --- |
| C/C(CCc1ccccc1)=N\NC(=O)c1ccc(CN2CCOCC2)cc1 | inactive |
| CCOC(=O)c1ccccc1NC(=O)CCc1c(C)nc2c(c1C)c(=O)n(C)c(=O)n2C | inactive |
| COc1ccc(/C(N)=N/OC(=O)Cc2ccccc2)cc1 | inactive |
| CN(C)CCCn1c(SCCN2C(=O)c3ccccc3C2=O)nc2ccccc2c1=O | inactive |
| CCC1C(=O)c2ccccc2N(C)C1=O (stereo not drawn) | inactive |
| COc1cc(NC(=O)c2ccc(CNc3c(N4CCCC4)c(=O)c3=O)cc2)cc(OC)c1OC | inactive |
| O=C(O)CCC(=O)Nc1ccc(OCC2CCCO2)cc1 (stereo not drawn) | inactive |
| CC(Oc1ccc(Cl)cc1)C(=O)OCC(=O)Nc1ncc(Cl)cc1Cl (stereo not drawn) | inactive |
| CN1CCN(C(=O)/C(=C\c2ccc3c(c2)OCO3)NC(=O)c2cccs2)CC1 | inactive |
| CCCCc1nnc(NC(=O)CSc2nc(N)cc(=O)[nH]2)s1 | inactive |
| COc1ccc(C(=O)NN2C(=O)C3C(c4ccccc4)C=CC(c4ccccc4)C3C2=O)cc1 (stereo not drawn) | inactive |
| O=C(CSc1cccc[n+]1[O-])c1ccc(-c2ccccc2)cc1 | 0.82 µM (active) |
| Cc1ccccc1N1CC(C(=O)Nc2ccc(S(=O)(=O)N3CCCC3)cc2)CC1=O (stereo not drawn) | inactive |
| O=C(c1csnn1)N1CCC2(CC1)CN(c1ncccn1)C2 | inactive |
| Cc1ccc(NC(=O)N2CCSc3ccccc32)cc1 | inactive |
| O=C(c1ccc(Br)o1)N(c1ccccn1)C1CCCCC1 | 23.1 µM (active) |
| COc1ccc(CNc2nc(NCc3ccc(OC)cc3)c3ncn(C4CCCC4)c3n2)cc1 | 2.31 µM (active) |
| O=C(NCCN1C(=O)C2C3C=CC(C3)C2C1=O)Nc1ccccn1 (stereo not drawn) | inactive |
| Fc1ccc(CNCc2ccc(Br)cc2)cc1 | inactive |
| COC(=O)Nc1ncc(CN2CCCCC2)s1 | inactive |
| Cc1ccc(OCc2nnc(NC(=O)OCC(C)C)s2)cc1 | inactive |

| SMILES | Potency |
| --- | --- |
| Cc1ccc2c(O)c(Cc3ccccc3)c(=O)[nH]c2n1 | inactive |
| COc1cc(C(=O)NN(CCC#N)C2=NS(=O)(=O)c3ccccc32)cc(OC)c1OC | inactive |
| O=C(NCc1ccc2c(c1)OCO2)c1ccc2c(c1)C(=O)N(CC1CCCO1)C2=O (stereo not drawn) | inactive |
| CC1=C(C(=O)N(C)C)CC(CC(=O)NCCN2CCOCC2)C(=O)N1Cc1ccccc1 (stereo not drawn) | inactive |
| CCOC(=O)N1CCc2c(sc3c2C(=O)NC(c2ccccc2F)N3)C1 (stereo not drawn) | 16.4 µM (active) |
| COc1ccccc1NC(=O)CSc1nnc(CNC(=O)c2ccccc2F)o1 | inactive |
| Cc1ccccc1CNC(=O)C(=O)NCC(c1cccs1)S(=O)(=O)c1cccs1 (stereo not drawn) | 14.6 µM (active) |
| COCc1c(C(=O)NC2CCCCC2)cnn1-c1nccc(-c2ccccc2OC)n1 | inactive |
| CCOCc1nnc(NC(=O)CCS(=O)(=O)Cc2ccccc2)s1 | 18.4 µM (active) |
| Cn1c(CNC(=O)c2ccco2)nnc1SCC(=O)N1CCN(c2ccccc2)CC1 | inactive |
| Cc1cccc(C(=O)NCc2nnc(SC(C)C(=O)Nc3nnc(C)s3)n2C)c1 (stereo not drawn) | inactive |
| CCCS(=O)(=O)N1CCC(C(=O)NCCc2ccc(OC)c(OC)c2)CC1 | inactive |
| CCN(CC)S(=O)(=O)c1ccc(Cl)c(C(=O)NC(C)C(c2cccs2)N2CCCC2)c1 (stereo not drawn) | 14.6 µM (active) |
| CN=C1SC(C(=O)O)CC(=O)N1C (stereo not drawn) | inactive |
| COc1ccc(CNC(=O)CSc2n[nH]c(N)n2)cc1OC | inactive |
| Cc1nc([N+](=O)[O-])cn1CC(=O)Nc1ccc2c(c1)OCO2 | inactive |
| COc1cc(-c2nnn(CC(=O)NCc3ccccc3)n2)cc(OC)c1OC | 14.6 µM (active) |
| CC(C)OCCCNC(=O)CN1C(=O)/C(=C/c2ccccc2F)Oc2ccccc21 | 10.3 µM (active) |
| O=C(O)C1=C/C(=C/C=[N+]2c3cc(O)c(O[C@H]4OC(CO)[C@@H](O)[C@@H](O)[C@@H]4O)cc3C[C@@H]2C(=O)[O-])C[C@H](C(=O)O)N1 (stereo partly drawn) | inactive |
| CC(=O)Oc1ccccc1C1=NN(C(C)=O)C(c2ccccc2)C1 (stereo not drawn) | inactive |
| Cc1cc2ccccn2c1C(=O)c1cccc(S(=O)(=O)N2CCOCC2)c1 | 16.4 µM (active) |

| SMILES | Potency |
| --- | --- |
| CCS(=O)(=O)N1CCC(N2CCN(c3ccccc3)CC2)CC1 | inactive |
| COc1ccc(Oc2ncc3nc(-c4ccc(F)cc4)c(=O)n(C)c3n2)cc1 | inactive |
| O=P(c1cccs1)(c1cccs1)c1cccs1 | inactive |
| COc1ccc(Cn2c(=O)c3oc4ccccc4c3n(CC(=O)Nc3ccc(F)cc3F)c2=O)cc1 | inactive |
| COc1ccc2nc(SCC(=O)Nc3c(C)cc(C)cc3C)[nH]c2c1 | inactive |
| C[n+]1cc(-c2ccccc2)oc1-c1ccccc1 | inactive |
| O=C(O)CC(CC(=O)N1CCOCC1)c1ccccc1 (stereo not drawn) | inactive |
| CN(C)CCOC(=O)C(c1ccccc1)C1(O)CCCC1 (stereo not drawn) | inactive |
| O=C(c1cc(-c2cccs2)on1)N1CCCCC1 | inactive |
| COc1cc(NS(=O)(=O)c2ccc(NC(=O)CN3C(=O)c4ccccc4C3=O)cc2)ncn1 | inactive |
| CC1CC(C)CN(CCC(=O)Nc2ccc3c(c2)CCC3)C1 (stereo not drawn) | inactive |
| O=CN1CCN(C(=O)c2ccc3c(c2)OCO3)CC1 | inactive |
| C[n+]1ccc(C(=O)NCc2ccccc2)cc1 | inactive |
| COCCOC(=O)C1=C(C)Nc2nc(C)nn2C1c1ccccc1 (stereo not drawn) | inactive |
| CN(C)C(=S)Nc1ccc(Br)cc1Cl | inactive |
| CC(=O)c1cccc(NC(=O)c2cc(C)nn2-c2ccccc2)c1 | inactive |
| Cc1ccccc1-n1c(SCC(=O)Nc2cccc3ccccc23)nc(O)cc1=O | inactive |
| Cc1ccc(S(=O)(=O)Nc2nc(N)n(-c3ccccc3)n2)cc1 | inactive |
| O=C(/C=C/c1ccc(Cl)cc1)NCCCn1ccnc1 | inactive |
| CCOC(=O)C1CSC(CC(=O)Nc2ccc(OCC)cc2)C(=O)N1 (stereo not drawn) | inactive |
| Cc1nc(SCC(=O)N2CCN(c3ccccc3)CC2)[nH]c(=O)c1C | inactive |
